This is a sample that favours compounds with a hit; in the whole collection about 2.4% have one here.
CHO-K1 Ca antag = counter-screen for M1 antagonists: effect in parental CHO-K1 cells; ATP-induced calcium, Fluo-8 fluorescence; inhibition, % at 3 µM; 0.6% of 360,000 active;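 active = inhibition above a per-plate cutoff, the plate's mean sample inhibition plus 3 SD, cut at about 24% in these data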;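 note: 0% = DMSO plus EC80 ATP and 100% = DMSO alone without ATP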
CHRM1 antagonist = blocks human M1 muscarinic receptor; P11229; CHO-K1 hM1, Fluo-8 calcium fluorescence, ACh EC80 antagonist; inhibition, % at 3 µM; 1.3% of 360,000 active; AID 588852;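 active = percent inhibition above its own plate's cutoff, namely the mean of that plate's compound wells plus 3 SD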;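 note: peak over basal fluorescence ratio during 140 s after agonist addition; 0% = ACh EC80 plus DMSO and 100% = DMSO alone without agonist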
Target sequence (P11229 whole entry, looked up): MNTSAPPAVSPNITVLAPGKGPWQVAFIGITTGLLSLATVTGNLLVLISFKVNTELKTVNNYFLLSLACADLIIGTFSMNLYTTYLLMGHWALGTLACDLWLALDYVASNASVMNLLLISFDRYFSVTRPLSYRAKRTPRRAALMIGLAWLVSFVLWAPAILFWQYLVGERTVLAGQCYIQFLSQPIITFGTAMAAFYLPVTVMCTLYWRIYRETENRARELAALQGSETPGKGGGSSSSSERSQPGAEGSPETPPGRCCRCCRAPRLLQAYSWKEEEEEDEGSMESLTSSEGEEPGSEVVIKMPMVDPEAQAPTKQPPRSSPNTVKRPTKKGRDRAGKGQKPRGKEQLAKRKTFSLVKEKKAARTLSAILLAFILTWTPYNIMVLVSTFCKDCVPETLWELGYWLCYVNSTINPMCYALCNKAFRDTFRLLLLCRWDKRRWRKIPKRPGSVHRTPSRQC
CHRM1 PAM = positive allosteric modulators of human M1 muscarinic receptor; P11229; CHO-K1 hM1, Fluo-8 calcium fluorescence, ACh EC20; 0% = ACh EC20, 100% = maximal ACh; activation, % at 3 µM; 0.088% of 360,000 active; AID 588819; in the data active = activation above about 19%, passing the limit was not always enough
CHRM1 agonist = agonists of human M1 muscarinic receptor; P11229; activation, % at 3 µM; CHO-K1 hM1, Fluo-8 calcium fluorescence, agonist mode; 0% DMSO, 100% acetylcholine EC100; 0.33% of 360,000 active;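 active = activation above the run's mean compound activation plus 3 SD, cut at about 16% in these data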;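 note: peak over basal fluorescence ratio within a 140 s kinetic read after compound addition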
M1 ag parental = M1 agonist counterscreen hit in parental CHO-K1 cells | 0.48% of 360,000 active | activation, % at 3 µM | Fluo-8 calcium fluorescence; scaled to maximal ATP response, vehicle zero; in the data active = activation above about 15%;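 note: untransfected CHO-K1 host cells lacking M1 receptor as counterscreen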
M1 PAM parental = M1 PAM counterscreen hit in parental CHO-K1 cells. ATP EC20, Fluo-8 calcium fluorescence; 0% at ATP EC20, 100% at ATP max. activation, % at 3 µM. 0.02% of 360,000 active. AID 602247;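 active = activation above the run cutoff, the mean activation of all test compounds plus 3 SD, cut at about 40% in these data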;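 note: peak over basal fluorescence ratio in a 140 s read after ATP addition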
An asterisk follows results filed as active.

SMILES | CHO-K1 Ca antag | CHRM1 antagonist | CHRM1 PAM | CHRM1 agonist | M1 ag parental | M1 PAM parental
OC(c1ccc(Cl)cc1)c1nnc(-c2ccccc2)o1 (configuration not stated) | -8.3 | -8.9 | 2.9 | -1.7 | 1.6 | 18.5
Cc1ccc(NS(=O)(=O)c2ccc3c(c2)oc(=O)n3C)cc1 | 1.5 | -11.2 | 3.6 | -0.5 | 1.4 | -11.7
O=C(Nc1cccc(Cl)c1)O/N=C\c1ccncc1 | -3.8 | -5.8 | -6.2 | 2.3 | 2.3 | -3.5
O=C(Cn1cc(F)c(=O)[nH]c1=O)c1ccco1 | -14.1 | -8.2 | 1.1 | -1.1 | 0.5 | 3.5
CCN1C(=O)c2cccc3c(Cl)ccc(c23)C1=O | -13.7 | -4.6 | 6.2 | -6.3 | 1.9 | 26.6
CC(C)(C)c1ccc(/C=N/OCC(=O)NCc2ccccc2)cc1 | -12.6 | -9.7 | 15.4 | 17.8* | 0.6 | 21.2
COc1cc(NC(=O)Nc2cccc([N+](=O)[O-])c2)cc(OC)c1 | 10.0 | 9.1 | -13.1 | 2.0 | 15.2* | -7.4
Cc1ccc(NC(=O)/C(C#N)=N/Nc2ccc(C(=O)O)cc2)c(C)c1 | 3.9 | -20.2 | 23.7* | 3.9 | -0.6 | -0.1
Cc1ccc(S(=O)(=O)CCC(=O)OCC(=O)c2c(N)n(CC(C)C)c(=O)n(C)c2=O)cc1 | 3.5 | 23.1 | -12.5 | 2.3 | 18.4* | -6.3
CC1=C(CCN2CCN(C(C)C)C(CCO)C2)C(C)(C)CCC1 (configuration not stated) | -15.2 | -8.9 | 10.3 | -12.9 | 1.5 | 15.7
COc1ccc(S(=O)(=O)Nc2ccccc2C(=O)Nc2nc(-c3ccc(F)cc3)cs2)cc1OC | 32.5* | 28.6 | -14.0 | -4.5 | 14.8 | -6.6
COc1ccc(/C=N/OCC(=O)NCc2cccs2)c(OC)c1 | -2.9 | 2.7 | 35.9* | -8.3 | -0.3 | 1.4
CC(C)n1c(=N)c(C(=O)NCCc2ccccc2)cc2c(=O)n3ccccc3nc21 | -9.6 | 5.7 | -14.2 | -7.9 | -0.2 | 5.0
Cc1ccccc1C(=O)NC1CCS(=O)(=O)C1 (configuration not stated) | -4.3 | -8.3 | -0.1 | -1.2 | 0.4 | 9.3
CC(C)(C)NC(=O)COC(=O)c1snc(C(=O)NC2CCCCC2)c1N | -4.4 | 7.4 | -3.8 | 2.5 | 6.5 | -7.4
Cc1ccc(C(=O)N2CCN(S(=O)(=O)c3ccccc3)CC2)cc1 | 6.5 | 31.2* | -8.8 | -6.1 | -0.6 | -5.5
Fc1ccc(-c2ccc3c(c2)C2CC3CCN2)cc1 (configuration not stated) | -2.1 | 39.3* | -30.0 | -4.3 | 4.6 | 5.5
CCc1cccc(NC(=O)C2CCCN2S(=O)(=O)c2cccc3cccnc23)c1 (configuration not stated) | 4.3 | -6.2 | 10.7 | -0.3 | 0.1 | -6.8
CC(OC(=O)C1=COCCO1)C(=O)Nc1cc(S(=O)(=O)N2CCCCC2)ccc1Cl (configuration not stated) | -10.1 | -7.7 | 4.9 | -13.2 | 1.1 | 11.6
Cn1c(=O)c2c(nc(N3CCCCCC3)n2CC(=O)c2ccccc2)n(C)c1=O | -7.2 | -34.6 | 12.1 | -1.1 | 0.1 | 19.9
CCOC(=O)c1[nH]c2ccc(OC)cc2c1NC(=O)CN1CCC2(CC1)OCCO2 | -3.0 | -2.7 | 5.3 | -0.6 | 0.8 | 5.2
CCOc1ccccc1-c1c2cc(O)c(=O)cc-2oc2cc(O)c(O)cc12 | 3.1 | 0.8 | -4.2 | 17.5* | 16.6* | 11.5
COc1cc(OC)cc(C(=O)NCC(=O)OCc2cc(=O)oc3cc(OC)ccc23)c1 | 3.1 | -6.8 | 8.6 | -0.8 | 17.9* | 14.9
Cc1ccc(S(=O)(=O)Nc2cc(=O)[nH]c(SCc3ccc(Cl)cc3)n2)cc1 | -10.4 | 1.4 | -15.4 | 39.0* | 1.4 | 14.2
O=C(NCCc1cn2ccccc2n1)c1ccc(Br)o1 | -15.4 | -15.6 | 6.3 | -4.4 | 0.1 | 19.5
SMILES | CHO-K1 Ca antag | CHRM1 antagonist | CHRM1 PAM | CHRM1 agonist | M1 ag parental | M1 PAM parental
CCOc1cc2c(cc1/C=C(/C#N)c1ccc(C(=O)O)cc1)OCO2 | 7.0 | -9.3 | 4.5 | -4.7 | 17.6* | 4.2
Cn1cc(C(=O)c2ccc(Cl)cc2)cc1-c1nc2ccccc2n1C | 3.1 | 23.7* | -14.5 | 0.4 | 9.1 | -0.1
CN(C)CC/C=C1/c2ccccc2Sc2c(O)cc(Cl)cc21 | 4.2 | 96.6* | -31.2 | -10.0 | 1.6 | -0.2
CC1=C(C)CC(C(=O)Nc2nccs2)C(C(=O)O)C1 (configuration not stated) | 0.3 | -21.2 | 14.7 | -2.6 | 0.3 | -0.6
CC(=O)OCC(=O)[C@@]1(O)CC[C@H]2[C@@H]3CCC4=CC(=O)C=C[C@]4(C)[C@@]3(Cl)[C@@H](Cl)C[C@@]21C | -16.2 | -21.1 | -14.5 | 37.3* | 0.5 | 22.1
COc1ccc(CNC(=O)[C@@H](NC(=O)C2CCN(C(=O)[C@@H]3CCCN3C(=O)OC(C)(C)C)CC2)C(C)C)cc1 | -6.3 | -10.9 | 4.1 | -3.2 | -0.5 | -3.4
CN(C)c1ccc(O)c2c1CC1CC3[C@@H](N(C)C)C(=O)C(C(N)=O)=C(O)[C@]3(O)C(=O)C1=C2O (some centres not stated) | 11.5 | -27.6 | 8.0 | -1.0 | -0.2 | -4.0
O=C(Cc1cccs1)Nn1c(Cc2cccs2)nc2ccccc2c1=O | 30.1* | 17.9 | -5.0 | -7.3 | 0.1 | -12.9
O=C(CCN1C(=O)c2ccccc2C1=O)Nc1ccc(S(=O)(=O)NC2=NCCCCC2)cc1 | -13.0 | -8.0 | 6.6 | 3.6 | 0.1 | -6.8
O=C(COC(=O)C1(c2ccccc2)CCCC1)N1CCNC1=O | -7.9 | -12.0 | 2.7 | -5.9 | 0.7 | 9.7
CN1CCN(C(=O)CN(C2CCCCC2)S(=O)(=O)c2ccc(Br)cc2)CC1 | -8.8 | 1.8 | -1.7 | 18.1* | 4.8 | 18.1
Cc1nn(CC(=O)N2CCc3ccccc32)c(C)c1S(=O)(=O)NC(C)(C)C | -7.2 | -12.8 | 3.8 | -6.1 | -0.7 | 1.1
O=C(CNC(=O)c1ccc(Br)o1)NC12CC3CC(CC(C3)C1)C2 | -5.9 | 5.8 | 15.2 | 4.1 | 1.2 | -1.0
OCCOc1ccc(CN2CCCC(N3CCN(c4ccc(F)cc4)CC3)C2)cc1 (configuration not stated) | -7.9 | 1.9 | -1.0 | -10.0 | 0.5 | -4.6
CN(C)c1ccc(CC(=O)N2CCCC(c3cc(C(=O)Nc4ccc(C(C)(C)C)cc4)no3)C2)cc1 (configuration not stated) | 8.6 | 28.6* | -11.0 | 3.2 | 4.5 | 8.0
CCn1nnnc1NC(=O)c1cc(OC)c(OC)c(OC)c1 | -7.7 | -1.2 | 3.0 | -4.3 | 0.6 | 13.6
CCCCN1C2=NC(c3ccccc3)CN2c2ccccc21 (configuration not stated) | -7.7 | 39.5* | -16.3 | -3.9 | 3.7 | 11.5
COc1cc(N2CCCC2)c(OC)cc1/C=C1/NC(=S)NC1=O | 35.4* | 30.5 | -17.9 | 52.7* | 47.5* | -3.1
O=C(c1ccc2c(c1)OCO2)C1CCCN(C2CCN(CCc3ccccc3)CC2)C1 (configuration not stated) | -14.7 | 73.8* | -35.5 | -14.3 | 1.1 | 21.3
CCCC(C)c1nc(C(N)=O)c2[nH]c(=O)n(-c3ccc(OC)c(OC)c3)c2n1 (configuration not stated) | -3.7 | -9.1 | 17.0 | 2.5 | -0.3 | 23.3
